KLF5 inhibitor: KLF5 expression inhibitors, primary screen, DLD-1 cells, luminescence | DLD-1 KLF5 promoter-luciferase reporter | inhibition, % at 5 µM | 290,000 tested, 0.23% active;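 active means inhibition above a per-plate limit of that plate's mean compound inhibition plus 3 SD, cut at about 60% in these data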;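 further: 0% = DMSO wells and 100% = LY294002 at 200 µM; higher means less KLF5 promoter-driven luciferase light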
FID counter: compounds displacing fluorescent DNA intercalator, primary screen, artefact control for HCV NS3 helicase inhibitor project, biochemical, FID fluorescence | 290,000 tested, 0.17% active | DNA fluorescent intercalator displacement | inhibition, % at 7.9 µM; in the data active means inhibition above about 37%;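 further: 0% = vehicle and 100% = reference compound; higher means more ethidium bromide displaced from hairpin DNA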
Ba/F3 V617F tox: reduced viability of JAK2V617F-dependent Ba/F3 cells, primary screen, JAK2V617F inhibitor project, cell-based, Ba/F3 EpoR-JAK2V617F, luminescence | inhibition, % at 5.6 µM | ATP luminescence | 220,000 tested, 1.1% active;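 active means inhibition above the campaign mean plus 3 SD over all tested compounds, cut at about 24% in these data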;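 further: cytokine-independent growth of Ba/F3 cells driven by EpoR plus mutant JAK2; 0% = DMSO-treated cells and 100% = JAK inhibitor I control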
BaF3 parental: parental Ba/F3 cell viability inhibition, counter-screen for JAK2V617F inhibitor project, murine pro-B, CellTiter-Glo luminescence; CellTiter-Glo ATP luminescence; AID 1486, 2009; 220,000 tested, 1.1% active; inhibition, % at 5.6 µM;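 active means inhibition above a per-campaign cutoff, the mean inhibition of all tested compounds plus 3 SD, cut at about 27% in these data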;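 further: 0% = DMSO wells and 100% = JAK Inhibitor I control wells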
GPR7 antag: GPR7 receptor antagonists, primary screen, cell-based, fluorescence, single concentration. Neuropeptides B/W receptor type 1 (Homo sapiens), P48145. GPR7-expressing cells, fluorescence antagonist assay. inhibition, % at 4.4 µM. 290,000 tested, 1.1% active. AID 1861, 2009; in the data active means inhibition above about 16%, passing the limit was not always enough;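 further: cells stimulated with the agonist NPW; 0% = agonist with vehicle and 100% = vehicle without agonist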
Target sequence (P48145 whole entry, looked up): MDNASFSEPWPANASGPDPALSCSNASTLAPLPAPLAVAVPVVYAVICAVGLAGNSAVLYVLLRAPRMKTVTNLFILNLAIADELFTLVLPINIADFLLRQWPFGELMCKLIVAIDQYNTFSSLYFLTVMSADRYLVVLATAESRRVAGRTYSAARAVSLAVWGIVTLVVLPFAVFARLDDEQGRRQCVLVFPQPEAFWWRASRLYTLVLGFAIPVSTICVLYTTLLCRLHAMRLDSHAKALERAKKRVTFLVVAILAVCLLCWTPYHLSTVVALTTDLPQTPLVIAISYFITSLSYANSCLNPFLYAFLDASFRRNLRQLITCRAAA
IEC-6 cytotox: cytotoxicity in IEC-6 intestinal epithelial cells, primary screen, cytotoxicity control for KLF5 inhibitor project, cell-based, luminescence; AID 1825, 2009; inhibition, % at 5 µM; 290,000 tested, 0.78% active; IEC-6 cytotoxicity, luminescence viability;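 further: 0% = plate median of test compound wells and 100% = cytotoxic reference compound wells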
IEC-6 tox confirm: cytotoxic compounds in IEC-6 epithelial cells, confirmation, cytotoxicity control, cell-based, luminescence. shares compounds with IEC-6 cytotox. IEC-6 rat intestinal epithelial viability. inhibition, % at 5 µM. 1,900 tested, 63% active;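 further: 0% = vehicle and 100% = reference cytotoxic drug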
* marks the source's active call; other numbers are inactive results; . = no result given. This is a sample that favours compounds with a hit; in the whole collection about 2.6% have one here. Unless noted, no stated cut-off is given here; in the data, active means inhibition above about 22%; inactive means the rest.

SMILES	KLF5 inhibitor	FID counter	Ba/F3 V617F tox	BaF3 parental	GPR7 antag	IEC-6 cytotox	IEC-6 tox confirm
O=C(N/N=C/c1ccc(O)cc1O)c1ccc(CN2C(=O)c3cccc4cccc2c34)cc1	45	-25	19	5	-8	34*	52*
CCOc1cc(CNc2ccc3c(c2)OCCO3)cc(Br)c1OC	50	-7	72*	73*	2	82*	61*
O=C(Nc1ccc(F)c(Cl)c1)C1CC(=O)n2c(nc3ccccc32)N1 (configuration not stated)	-17	-4	0	4	-12	-5	.
Cc1cccc(CS(=O)(=O)c2ncc(Cl)c(C(=O)NCc3ccccc3)n2)c1	7	-33	.	.	11	62*	29*
OCCC1CN(CCCc2ccccc2)CCN1Cc1ccccc1 (configuration not stated)	-22	4	-4	1	1	23*	3
CC(NC(=O)c1ccccc1[N+](=O)[O-])C1CC2CCC1C2 (configuration not stated)	-45	-4	.	.	-8	-4	.
CC(C)C(=O)NC(c1cccc([N+](=O)[O-])c1)c1ccc2cccnc2c1O (configuration not stated)	79*	-18	.	.	-21	25*	67*
CC(=O)c1ccc(N2CCN(C(=O)Cc3n[nH]c(=O)c4ccccc34)CC2)cc1	-6	-13	-2	2	1	-5	.
C/C(=N\NC(=O)c1ccc(Cl)c(Cl)c1)c1ccccn1	50	-17	.	.	-8	42*	97*
O=C(Nc1nc2cc3c(cc2s1)OCO3)c1ccco1	-28	-3	5	-6	0	-2	.
Nc1nc(Nc2ccccc2F)nc(N2CCCC2)c1[N+](=O)[O-]	-16	-12	.	.	-9	23*	22*
c1ccc(-c2ccc(-c3ccccn3)s2)nc1	-65	-8	0	-2	-3	13	.
O=C(N/N=C(\c1ccccc1)c1ccccn1)c1ccccc1Cl	53	-22	.	.	-5	95*	58*
COc1cc(/C=N/Nc2snc(SC)c2C#N)ccc1O	20	22	73*	62*	21	45*	45*
CCOc1ccc(S(=O)(=O)NCc2ccccn2)cc1	-10	-2	-1	5	-5	0	.
CCOC(=O)/C(=C/C=C1\Sc2ccccc2N1CC)C(C)=O	-19	-22	-1	6	11	-6	.
CCOC(=O)c1nc(NNC(=O)c2ccc([N+](=O)[O-])cc2)sc1C	53	-5	.	.	-22	38*	21
CC(=O)c1c(C)[nH]c(C(=O)N(CCc2ccccc2)Cc2ccccc2)c1C	4	-16	1	8	-3	-7	.
COCCNC(=S)N/N=C(\C)c1ccccc1O	40	-21	1	9	-9	85*	18
Cc1ccc(NC(=O)Cc2noc3ccccc23)nc1	-6	-8	0	1	1	23*	5
O=C(NCc1cnn(-c2ccccc2)c1)C1CCC(=O)N(C2CC2)C1 (configuration not stated)	-33	-7	.	.	-8	1	.
CCOC(=O)N1CCN(Cc2nc3cc(NC(=O)CC)ccc3n2C)CC1	-21	-13	.	.	-10	-6	.
Cc1cc(C)cc(OCC(=O)N(Cc2ccccc2)C2CCS(=O)(=O)C2)c1 (configuration not stated)	-12	-30	.	.	-10	2	.
CCS(=O)(=O)Nc1cccc(C2=NN(C(=O)c3ccco3)C(c3ccco3)C2)c1 (configuration not stated)	46	-18	.	.	8	47*	22*
Cn1c(=O)c2nc(NCc3ccccc3)cnc2n(C)c1=O	-12	-9	-4	4	-1	-4	.
CC1(C)Cc2c(sc(NC(=O)c3ccc(S(=O)(=O)N4CCCC4)cc3)c2C#N)C(C)(C)N1	-34	10	.	.	-11	-4	.

Source: PubChem BioAssay
